tested on: SUM149; test: percent difference in area under dose-response curve of relative cell number, RPMI vs HPLM; higher = drug relatively more effective in HPLM than RPMI (negative = less effective in HPLM); details: treatment time: 72 h; dose range: 10-point, 1 nM to 20 µM; media compared: RPMI vs HPLM

| SMILES | percent difference in area under dose-response curve |
| --- | --- |
| CS(=O)(=O)N1CCc2c(-c3cnc(N)nc3)nc(N3CCOCC3)nc21 | -3.59% |
| CC(C)n1nc(-c2ccc3oc(N)nc3c2)c2c(N)ncnc21 | 0.531% |
| Nc1cc(C(F)(F)F)c(-c2cc(N3CCOCC3)nc(N3CCOCC3)n2)cn1 | -2.14% |
| CC(C)n1c(/C=C/C(O)CC(O)CC(=O)O)c(-c2ccc(F)cc2)c2ccccc21 (stereo not drawn) [Fluvastatin_sodium] | -8.4% |
| Cc1cc(NC(=O)c2cccc(NC(=O)/C=C/CN(C)C)c2)ccc1Nc1nccc(-c2cccnc2)n1 | 7.32% |
| COc1ccc(S(=O)(=O)Nc2cccnc2Nc2ccc(O)cc2)cc1 | -6.35% |
| CCCCCCNC(=O)n1cc(F)c(=O)[nH]c1=O [Carmofur] | -3.39% |
| CC(=O)Nc1cccc(-n2c(=O)n(C3CC3)c(=O)c3c(Nc4ccc(I)cc4F)n(C)c(=O)c(C)c32)c1 | -18.1% |
| Cc1nccn1-c1ccc(Sc2cccc(C3(C(N)=O)CCOCC3)c2)cc1 | -9.07% |
| Cn1cc(-c2ccc3c(c2)CCN3C(=O)Cc2cccc(C(F)(F)F)c2)c2c(N)ncnc21 | 4.03% |
| Cc1ccccc1C(C(=O)NC1CCCC1)N(C(=O)Cn1cnc2ccccc21)c1cccc(F)c1 (stereo not drawn) | -1.67% |
| CC[C@]1(O)C[C@H]2CN(CCc3c([nH]c4ccccc34)[C@@](C(=O)OC)(c3cc4c(cc3OC)N(C=O)[C@H]3[C@@](O)(C(=O)OC)[C@H](OC(C)=O)[C@]5(CC)C=CCN6CC[C@]43[C@@H]65)C2)C1 [Vincristine] | -16.7% |
| COc1cc(OC)c(/C=C/S(=O)(=O)Cc2ccc(OC)c(NCC(=O)O)c2)c(OC)c1 [Rigosertib] | -46.7% |

Source: the supplement of paper PMC11383364
